The values below come from PMC5540273 (PLoS ONE, 2017).

For one test, the system named is T1, JNK1.
T1 construct: gene MAPK8

A further test relates to T2, JNK2.
T2 construct: gene MAPK9

Another test has as its system T3, JNK3.
T3 construct: gene MAPK10

Test [1] deals with JAK2(JH1domain-catalytic).
The subject of test [2] is JAK3(JH1domain-catalytic).
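Further: kd values determined as follow-up on hits from a single-replicate KINOMEscan panel screen.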

As to `Nc1n[nH]c2ncc(-c3ccccc3)cc12` [SB-517081], in the test on KIT, binding was put at a Kd of 92 nM.

In the case of `COC(=O)c1c(-c2ccccc2)c2cc(Br)ccc2c(=O)n1Cc1ccc(S(C)(=O)=O)cc1`, the Kd is 480 nM with JNK1, 350 nM with JNK2 and 73 nM with JNK3.

As to `CCC(=O)c1c(-c2ccccc2)c2cc(Cl)ccc2c(=O)n1Cc1ccc(C(=O)O)cc1`, the dissociation constant Kd with JNK1 stood at 66 nM; in the test with JNK2, 77 nM; in the test with JNK3 it was 12 nM.

With `COc1cc(Nc2nccc(N3CCC(NC(=O)C4COc5ccccc5O4)C3)n2)cc(OC)c1OC` (centres unmarked) [GSK1379761], the affinity in [1], expressed as Kd, was 47 nM.

In the case of `O=c1cc(N2CCOCC2)nc2n(Cc3ccc(F)c(Cl)c3)ccn12` [GSK2297099], the Kd in test [1] is over 10000 nM.

For `Cc1nc(N(C)[C@H]2CN(C(=O)CC#N)CC[C@H]2C)c2cc[nH]c2n1`, in test [2], the Kd is 140 nM.

Consider `Fc1cccc(CSc2nnc(-c3ccc4c(c3)CCO4)o2)c1`, for which, in the test with IRAK4, the Kd is over 10000 nM.

`COc1cccc(C2=C(Nc3cccc(C(=O)O)c3)C(=O)NC2=O)c1` [SB-390770]: in test [2], the affinity, expressed as Kd, was 480 nM.

As for `CC(C)(C)c1ccc(C(=O)Nc2cn3cc(-c4ccccc4)ccc3n2)cc1`, in the test on KIT, the Kd is over 10000 nM.

In the case of `Nc1nc(-c2ccccc2F)c(-c2ccnc3ccccc23)s1` [GW560459], the Kd in the test on INSR is over 10000 nM; with JNK2 it was 1200 nM; in the test on JNK3 it was 610 nM.

Consider `Cl.NS(=O)(=O)c1cccc(Nc2cc(-c3ccc(F)cc3)n[nH]2)c1` [GW824645], for which, in the test on KIT, the Kd turned out to be 16 nM.

As for `CCC(=O)c1c(-c2ccccc2)c2cc(Cl)ccc2c(=O)n1Cc1cc(C(=O)NC2CC2)n(C)n1`, the dissociation constant Kd in the test on JNK1 is 20 nM; in the test with JNK2 it was 10 nM; in the test with JNK3 it was 3.8 nM.

For `CCCNC(=O)Nc1ccc(Oc2ncnc3ccn(C)c23)cc1`, in the test with KIT, the Kd was 67 nM.

`COc1ccc(Nc2nccc(N3CCC(NS(=O)(=O)c4ccc(NC(C)=O)cc4)C3)n2)cc1` (centres unmarked) [GSK1379729] returned a Kd in test [1] of 38 nM.

`CN(C)c1cc(-c2ccc3c(N)n[nH]c3c2)nc(N)n1` [GSK2219329]: the Kd with KIT-autoinhibited is over 10000 nM.

A word on the Kd: it is the concentration at which binding is half-saturated. A higher Kd goes with lower affinity.
